Reference: PubChem BioAssay AID1159580 (chemical genetic matrix, 2015)
“And” between values parts separate entries of the source, which are not always exact repeats. Identical values can stand only once. The whole screen tested about 5,500 compounds, of which about 2,000 (36%) were called active. Roughly 18% stayed inconclusive and do not appear here. Cut-off read from the data, not from the text of the source: active = normalized growth mostly below about 0.91 (no sharp cut-off); inconclusive = no clear call, values can overlap the other calls; inactive = mostly above about 0.92. The list shows a part of the results.

Test: chemical genetic growth profiling, strain panel (AID 1159580);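 note: tested at 20 µM; growth read once vehicle control cultures reached saturation at 30 °C; 1 = growth at the plate median or of vehicle wells; lower values mean less growth of the strain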
Conditions: S. cerevisiae deletion strains, growth OD

## O=[N+]([O-])c1ccc(O)c([N+](=O)[O-])c1
Locus YAL013W, strain DEP1, stronger effect = lower value
  normalized growth: 0.837 (active)
Locus YAL021C, strain ccr4, stronger effect = lower value
  normalized growth: 0.869 (active)
Locus YAL026C, strain drs2, stronger effect = lower value
  normalized growth: 0.776 (active)
Locus YAL030W, strain snc1, stronger effect = lower value
  normalized growth: 0.812 (active)
Locus YBL061C, strain skt5, stronger effect = lower value
  normalized growth: 0.832 (active)
Locus YBR009C, strain hhf1, stronger effect = lower value
  normalized growth: 0.823 (active)
Locus YBR021W, strain FUR4, stronger effect = lower value
  normalized growth: 0.647 (active)
Locus YBR023C, strain chs3, stronger effect = lower value
  normalized growth: 0.88 (active)
Locus YBR171W, strain sec66, stronger effect = lower value
  normalized growth: 0.799 (active)
Locus YBR229C, strain ROT2, stronger effect = lower value
  normalized growth: 0.839 (active)
Locus YBR231C, strain swc5, stronger effect = lower value
  normalized growth: 0.851 (active)
Locus YBR279W, strain paf1, stronger effect = lower value
  normalized growth: 0.817 (active)
Locus YCL011C, strain gbp2, stronger effect = lower value
  normalized growth: 0.807 (active)
Locus YCL016C, strain dcc1, stronger effect = lower value
  normalized growth: 0.873 (active)
Locus YCL029C, strain bik1, stronger effect = lower value
  normalized growth: 0.693 (active)
Locus YCL069W, strain vba3, stronger effect = lower value
  normalized growth: 0.775 (active)
Locus YCR088W, strain abp1, stronger effect = lower value
  normalized growth: 0.775 (active)
Locus YDL005C, strain med2, stronger effect = lower value
  normalized growth: 0.875 (active)
Locus YDL035C, strain GPR1, stronger effect = lower value
  normalized growth: 0.871 (inactive)
Locus YDL040C, strain nat1, stronger effect = lower value
  normalized growth: 0.848 (active)
Locus YDL074C, strain BRE1, stronger effect = lower value
  normalized growth: 0.824 (inactive)
Locus YDL101C, strain DUN1, stronger effect = lower value
  normalized growth: 0.877 (active)
Locus YDL134C, strain PPH21, stronger effect = lower value
  normalized growth: 0.796 (active)
Locus YDL185W, strain tfp1, stronger effect = lower value
  normalized growth: 0.109 (active)
Locus YDL192W, strain arf1, stronger effect = lower value
  normalized growth: 0.759 (active)
Locus YDR001C, strain nth1, stronger effect = lower value
  normalized growth: 0.766 (active)
Locus YDR069C, strain doa4, stronger effect = lower value
  normalized growth: 0.936 (inactive)
Locus YDR101C, strain arx1, stronger effect = lower value
  normalized growth: 0.686 (active)
Locus YDR137W, strain rgp1, stronger effect = lower value
  normalized growth: 0.915 (inactive)
Locus YDR150W, strain NUM1, stronger effect = lower value
  normalized growth: 0.788 (active)
Locus YDR159W, strain sac3, stronger effect = lower value
  normalized growth: 0.677 (active)
Locus YDR162C, strain NBP2, stronger effect = lower value
  normalized growth: 0.785 (active)
Locus YDR195W, strain ref2
  normalized growth: 0.927 (inactive)
Locus YDR297W, strain sur2, stronger effect = lower value
  normalized growth: 0.826 (active)
Locus YDR318W, strain mcm21, stronger effect = lower value
  normalized growth: 0.727 (active)
Locus YDR334W, strain swr1, stronger effect = lower value
  normalized growth: 0.742 (active)
Locus YDR335W, strain msn5, stronger effect = lower value
  normalized growth: 0.798 (active)
Locus YDR388W, stronger effect = lower value
  normalized growth: 0.694 (active)
Locus YDR392W, strain spt3, stronger effect = lower value
  normalized growth: 0.674 (active)
Locus YDR502C, strain sam2, stronger effect = lower value
  normalized growth: 0.735 (active)
Locus YEL003W, strain gim4, stronger effect = lower value
  normalized growth: 0.829 (active)
Locus YEL037C, strain rad23, stronger effect = lower value
  normalized growth: 0.797 (active)
Locus YEL061C, strain CIN8 (second series), stronger effect = lower value
  normalized growth: 0.794 (active)
Locus YEL061C, strain CIN8, stronger effect = lower value
  normalized growth: 0.817 (active)
Locus YER015W, strain faa2, stronger effect = lower value
  normalized growth: 0.795 (active)
Locus YER016W, strain bim1, stronger effect = lower value
  normalized growth: 0.89 (active)
Locus YER110C, stronger effect = lower value
  normalized growth: 0.64 (active)
Locus YER111C, strain swi4, stronger effect = lower value
  normalized growth: 0.79 (active)
Locus YER155C, strain BEM2 (second series), stronger effect = lower value
  normalized growth: 0.615 (active)
Locus YER155C, strain BEM2, stronger effect = lower value
  normalized growth: 0.63 (active)
Locus YER167W, strain BCK2, stronger effect = lower value
  normalized growth: 0.76 (active)
Locus YFR010W, strain ubp6, stronger effect = lower value
  normalized growth: 0.861 (active)
Locus YGL078C, strain dbp3, stronger effect = lower value
  normalized growth: 0.252 (active)
Locus YGL086W, strain mad1, stronger effect = lower value
  normalized growth: 0.779 (active)
Locus YGL167C, strain pmr1, stronger effect = lower value
  normalized growth: 0.84 (active)
Locus YGL173C, strain kem1, stronger effect = lower value
  normalized growth: 0.822 (active)
Locus YGL227W, strain vid30, stronger effect = lower value
  normalized growth: 0.743 (active)
Locus YGL240W, strain doc1, stronger effect = lower value
  normalized growth: 0.739 (active)
Locus YGL248W, strain PDE1, stronger effect = lower value
  normalized growth: 0.81 (active)
Locus YGL253W, strain hxk2, stronger effect = lower value
  normalized growth: 0.717 (active)
Locus YGR078C, strain PAC10, stronger effect = lower value
  normalized growth: 0.789 (active)
Locus YGR135W, strain pre9, stronger effect = lower value
  normalized growth: 0.76 (active)
Locus YGR229C, strain SMI1, stronger effect = lower value
  normalized growth: 0.81 (inactive)
Locus YGR252W, strain gcn5, stronger effect = lower value
  normalized growth: 0.709 (active)
Locus YHR013C, strain ard1, stronger effect = lower value
  normalized growth: 0.981 (inactive)
Locus YHR027C, strain rpn1, stronger effect = lower value
  normalized growth: 0.814 (active)
Locus YHR079C, strain IRE1 (second series), stronger effect = lower value
  normalized growth: 0.665 (active)
Locus YHR079C, strain IRE1, stronger effect = lower value
  normalized growth: 0.254 (active)
Locus YHR094C, strain hxt1, stronger effect = lower value
  normalized growth: 0.681 (active)
Locus YHR129C, strain ARP1, stronger effect = lower value
  normalized growth: 0.738 (active)
Locus YHR142W, strain chs7, stronger effect = lower value
  normalized growth: 0.792 (active)
Locus YHR200W, strain rpn10, stronger effect = lower value
  normalized growth: 0.736 (active)
Locus YIL066C, strain RNR3, stronger effect = lower value
  normalized growth: 0.794 (active)
Locus YIL073C, strain SPO22, stronger effect = lower value
  normalized growth: 0.986 (inactive)
Locus YIL125W, strain kgd1, stronger effect = lower value
  normalized growth: 0.211 (active)
Locus YIR030C, strain dcg1, stronger effect = lower value
  normalized growth: 0.694 (active)
Locus YJL092W, strain hpr5, stronger effect = lower value
  normalized growth: 0.759 (active)
Locus YJL095W, strain BCK1 (second series), stronger effect = lower value
  normalized growth: 0.834 (active)
Locus YJL095W, strain BCK1, stronger effect = lower value
  normalized growth: 0.801 (inactive) and 0.3 (active)
Locus YJL115W, strain asf1, stronger effect = lower value
  normalized growth: 0.757 (active)
Locus YJL129C, strain trk1, stronger effect = lower value
  normalized growth: 0.694 (active)
Locus YJL134W, strain LCB3, stronger effect = lower value
  normalized growth: 0.777 (active)
Locus YJL154C, strain vps35, stronger effect = lower value
  normalized growth: 0.773 (active)
Locus YJL164C, strain tpk1, stronger effect = lower value
  normalized growth: 0.863 (active)
Locus YJL166W, strain qcr8, stronger effect = lower value
  normalized growth: 0.85 (active)
Locus YJL168C, strain set2, stronger effect = lower value
  normalized growth: 0.719 (active)
Locus YJL187C, strain SWE1 (second series), stronger effect = lower value
  normalized growth: 0.825 (active)
Locus YJL187C, strain SWE1, stronger effect = lower value
  normalized growth: 0.842 (active)
Locus YJR043C, strain POL32, stronger effect = lower value
  normalized growth: 0.892 (inactive)
Locus YJR066W, strain TOR1, stronger effect = lower value
  normalized growth: 0.254 (active)
Locus YJR075W, strain HOC1, stronger effect = lower value
  normalized growth: 0.824 (active)
